Compound activity as filed in PubChem BioAssay.
Shiga toxin inh – Shiga toxin inhibition | Vero cells, Shiga toxin protein synthesis inhibition reporter | inhibition, % at 38.7 µM | 290,000 compounds, 9.2% hits | AID 2315; in the data active = inhibition mostly above about 28%, no sharp cut-off; inactive = mostly below about 43%
NS1 function inh – blocks influenza NS1 protein function; AID 2326; 270,000 compounds, 0.4% hits; Potency, µM (highest dose often 46.1 µM); note: actives are rising curves; nearly all actives have a fitted effect of over 50% in size
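In this qHTS, NS1 from influenza A is expressed in budding yeast, where it slows growth. Cells are switched from glucose to 2% galactose medium (pH 6.0, -URA), treated with compound, and growth recovery is read at OD600.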
CHX counter – counter-screen hit for Shiga toxin inhibitors, cycloheximide. cell reporter, cycloheximide protein synthesis inhibition counterscreen. max response, %. 300,000 compounds, 12% hits. AID 2314; in the data active = max response mostly above about 13%, no sharp cut-off; inactive = mostly below about 14%; note: read at 38.3 µM for the half of the compounds with a filed dose
SARS PLpro yeast – inhibitors of SARS-CoV papain-like protease in yeast; AID 485353; Potency, µM (titrated, usually from 32.9 µM), actives largely listed as activators; 330,000 compounds, 0.19% hits; S. cerevisiae expressing SARS-CoV PLpro, growth rescue; note: nearly all actives have a fitted effect of over 55% in size
Of the large screens only hits and unclear results are named; the others gave an inactive call. The list is not random: actives were taken first. Their share in the collection is about 12%. Unless noted, calls come from the whole dose curve.

Cc1cnc2c3c(cc(Cl)c2c1)-c1ccccc1S(=O)(=O)N3	Shiga toxin inh 54, CHX counter 73 (no result: NS1 function inh, SARS PLpro yeast)
CC(=O)Oc1ccc2ccccc2c1C(NC(=O)Cc1ccccc1)c1ccccc1Cl (stereo not given)	none
COc1ccc(C(=O)Nc2nnc(-c3cccs3)s2)cc1	Shiga toxin inh 60, CHX counter 43
Cc1ccc(NC(=O)CN(c2ccc(Cl)cc2)S(=O)(=O)c2cc([N+](=O)[O-])ccc2Cl)c(C)c1	none
NCCNC[C@H](O)CO	none (no result: Shiga toxin inh, CHX counter, SARS PLpro yeast)
CCc1sc(C(=O)Nc2ncccc2C)cc1C	CHX counter 41.5
Cc1cccc(C(=O)O/N=C(\N)c2cccc([N+](=O)[O-])c2)c1	Shiga toxin inh 99, CHX counter 53
CCCCN(C(=O)c1cnc(C)cn1)c1c(N)n(CCC)c(=O)[nH]c1=O	none (no result: Shiga toxin inh, NS1 function inh, CHX counter)
O=C(NCc1nnnn1-c1ccc(F)c(F)c1)c1cc2ccccc2o1	none (no result: Shiga toxin inh, NS1 function inh, CHX counter)
CS(=O)(=O)N1CCN(c2cnn(-c3ccccc3)c(=O)c2Cl)CC1	none
COc1ccc(Cc2nc3ccc(C(=O)N(C)CCn4ccnc4)cc3o2)cc1OC	Shiga toxin inh 63, CHX counter 77
CC(C)[C@H](NS(=O)(=O)c1ccc2c(c1)OCCO2)C(=O)OCC(=O)Nc1ccccc1	CHX counter 13.6
O=C(COC(=O)c1ccco1)Nc1nc2ccc([N+](=O)[O-])cc2s1	none
O=C(Nc1ccc2c(c1)CCC2)Nc1ccccc1Cl	Shiga toxin inh 155, CHX counter 57
CC(C)(C)c1ccc(/C=C/C(=O)NC2=NCCS2)cc1	Shiga toxin inh active, CHX counter 54
O=C(CN1CCOCC1)NCc1ccccc1Cl	none
Cc1cc(N)n2ncc(-c3ccccc3)c2n1	Shiga toxin inh 72, CHX counter 58
COc1ccc(/C=N/NC(=O)Nc2nonc2N)cc1	Shiga toxin inh 75, CHX counter 48
Cc1ccc(S(=O)(=O)N2CCN(C(=O)CCCOc3ccc(Cl)cc3C)CC2)cc1	none (no result: Shiga toxin inh, NS1 function inh, CHX counter)
Cc1cc(=O)oc2c(C)c(OC3CCCCC3=O)ccc12 (stereo not given)	none
Cc1cc(/C=N/NC(=O)c2cccs2)c(C)n1-c1ccccc1	Shiga toxin inh 11, CHX counter 26
O=C(NC(=S)Nc1ccc(N2CCOCC2)cc1)c1ccco1	Shiga toxin inh 43.3, CHX counter 31.7
COc1ccc(NC(=S)Nc2ccc(OC)cc2OC)c(OC)c1	none
CC(OC(=O)C1CC1)C(=O)Nc1cc(C(F)(F)F)ccc1Cl (stereo not given)	none
Cc1sc2nc(C(C)Nc3ccccc3N3CCOCC3)[nH]c(=O)c2c1C (stereo not given)	NS1 function inh inconclusive
O=C(c1ccc(N2CCOCC2)cc1)c1cccs1	Shiga toxin inh 53, CHX counter 31
COc1ccc(C2=CC(c3sccc3C)n3nnnc3N2)cc1 (stereo not given)	Shiga toxin inh 109.3, CHX counter 40.0
COc1cccc(-c2cc(C(=O)Nc3ccc4c(c3)OCO4)no2)c1	none
Cc1cccc(NC(=O)C(=O)NCC2CCCO2)c1 (stereo not given)	Shiga toxin inh 51, CHX counter 43
Nc1nc(CSCCO)nc(Nc2ccc(F)cc2)n1	CHX counter 25
CCCCCN(C(=O)NC(=O)Nc1ccc(C)cc1C)S(C)(=O)=O	none (no result: NS1 function inh)
Cc1c(C(=O)N2CCN(C3CCS(=O)(=O)C3)CC2)oc2ccc(Cl)cc12 (stereo not given)	none (no result: Shiga toxin inh, NS1 function inh, CHX counter)
COc1cc(/C=N\NC(=O)c2cccc(Cl)c2)ccc1Oc1ccc([N+](=O)[O-])cn1	Shiga toxin inh 53.5, CHX counter 17.3
CCN(c1ccc(NC(=O)c2ccc(Cl)nc2)cc1)C(C)C	Shiga toxin inh 38, CHX counter 24 (no result: NS1 function inh)
O=C1Nc2ccccc2S/C1=C\C(=O)N1CCCC1	Shiga toxin inh 72, CHX counter 27 (no result: NS1 function inh)
O=C(CN1C(=O)NC2(CCCCCC2)C1=O)c1ccc(OC(F)F)cc1OC(F)F	none (no result: Shiga toxin inh, NS1 function inh, CHX counter)
CCC1C(=O)NCCN1C(=O)c1cccc(OC2CCN(S(=O)(=O)N(C)C)CC2)c1 (stereo not given)	CHX counter 38
CCO[C@H]1OC(C(=O)NCc2ccccc2)=C[C@@H](c2cn(C(C)=O)c3ccccc23)[C@@H]1CCCO	none
O=C(C1CC1)N1CCN(c2nc3ccccc3s2)CC1	Shiga toxin inh 131.6, CHX counter 32.7
CC1=CC(C)(C)n2c(O)c(C3=NC(=S)NC3=O)c3cc(OC(=O)c4cccc5ccccc45)cc1c32	none
CC(NC(=O)c1ccc(OC2CCN(S(=O)(=O)N(C)C)CC2)cc1)C1CC1 (stereo not given)	CHX counter 20
Cc1ccc(NC(=O)COC(=O)Cn2cnc3c2c(=O)n(C)c(=O)n3C)c(Cl)c1	none (no result: NS1 function inh)
Cc1ccc(/C=N/NC(=O)c2cc(C)oc2C)cc1	Shiga toxin inh 60, CHX counter 53
CS(=O)(=O)c1ccc2nc(NC(=O)c3cccc(Cl)c3)sc2c1	none
CN(c1ccc(C(=O)Nc2nccs2)cc1)S(=O)(=O)c1ccccc1	Shiga toxin inh 57, CHX counter 38
COC(=O)CNC(=O)C1(C)C=CCN1C(=O)c1ccccc1 (stereo not given)	Shiga toxin inh 94, CHX counter 40
O=C(CCN1CCCC1=O)NC1CCCc2c1cnn2-c1ccc(F)cc1F (stereo not given)	CHX counter 15
COc1cccc(CNc2nc3nc(C)c(Cl)c(=O)n3[nH]2)c1	none
O=[N+]([O-])c1cc2c(cc1/C=N/n1c(-c3ccccc3)n[nH]c1=S)OCO2	Shiga toxin inh 55.0, CHX counter 43.1
Cn1ccc(C(=O)Oc2ccc(C(=O)Nc3ccc(F)cc3F)cc2)n1	CHX counter 26 (no result: NS1 function inh)
CC(C)(C)c1ccc(C(=O)NN=C2CCCC2)cc1	none
COCc1[nH][nH]c(=O)c1C=NCC(=O)OC	none (no result: NS1 function inh)
COc1cccc(CNC(=O)Cn2ccc3cc(S(=O)(=O)N4CCCCCC4)ccc32)c1	none
CCN(CC)C(=O)Cn1cc(C(=O)C(=O)NCCCN2CCOCC2)c2ccccc21	none
c1ccc2c(c1)CCCN2c1nc2ccccc2n2cnnc12	Shiga toxin inh 107, CHX counter 30
C[C@]1(C(=O)NCCN2CCOCC2)C=C[C@@H](Cc2ccccc2)N1C(=O)c1ccccc1	none
O=C(NCc1cccc2[nH]ccc12)C1CCC(=O)N(CCc2ccccc2)C1 (stereo not given)	none
c1ccc2sc(Sc3ncnc4sccc34)nc2c1	Shiga toxin inh 46, CHX counter 42
COc1ccc(NC(=O)CSc2nc(C)cc(C)n2)cc1	none
S=c1[nH]nc(-c2cc(-c3ccco3)[nH]n2)n1-c1ccccc1Cl	none
CC(C)C(=O)Nc1ccc(Nc2ccccc2)cc1	CHX counter 17
CC(C)c1cccc(C(C)C)c1NC(=O)CN1C(=O)NC2(CCCCCCC2)C1=O	none (no result: Shiga toxin inh, NS1 function inh, CHX counter)
COC(=O)c1ccc(OCCOc2ccccc2)cc1	Shiga toxin inh 59.1, CHX counter 22.1
Clc1cccc(CSc2ccc(-c3cccnc3)nn2)c1	CHX counter 29 (no result: NS1 function inh)
CCN(CC(=O)Nc1c(F)cccc1F)C(=O)c1cccc(S(=O)(=O)NCc2ccccc2)c1	none (no result: Shiga toxin inh, NS1 function inh, CHX counter)
Cc1ccnc(NC(=O)c2ccc(Br)s2)c1	Shiga toxin inh 90, CHX counter 70
NC(=S)N1CCCc2ccccc21	NS1 function inh inconclusive
CCN(C(=O)c1ccco1)C1C2CC3CC(C2)CC1C3 (stereo not given)	none
COC(=O)c1ccc(S(=O)(=O)c2ccc(Cl)cc2)c(N)c1	none
COc1ccc2oc(=Nc3ccccc3)c(-c3nc4ccccc4[nH]3)cc2c1	Shiga toxin inh 71, CHX counter 59
Cn1nc(C(=O)NC2CCCc3ccccc32)ccc1=O (stereo not given)	none (no result: NS1 function inh)
CCOC(=O)c1csc(N)c1-c1ccc([N+](=O)[O-])cc1	none
CSc1cccc(NC(=O)c2cnn3ccccc23)c1	Shiga toxin inh 76, CHX counter 45
COc1ccc(/C=N/Nc2nc3ccccc3c(=O)n2-c2ccccc2)cc1OC	NS1 function inh inconclusive, CHX counter 21
Cc1cccc(-n2nnc(C(=O)NCc3ccco3)c2N)c1	Shiga toxin inh 38, CHX counter 21, SARS PLpro yeast inconclusive
